Several values for one entry are separate records, joined by “and”; a condition that tells them apart may be missing. Equal entries are not always repeated. Activity calls are given as the source filed them. A call without a number means that no potency is given here. Calls follow the shape of the dose curve; as a rule, active = well fitted curve in the direction sought with a large enough effect in the repeat runs; inconclusive = weak or mixed curves; inactive = flat fitted curve, though single readings scatter.
Assay: qHTS assay to test for compound auto fluorescence at 590 nm (red) in HepG2 cell free culture (AID 720684)
Conditions: cell-free medium autofluorescence, red 540/590 nm; series mostly up to 91.3 µM
Method in brief: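 Readout: intrinsic compound fluorescence at 590 nm emission after 540 nm excitation, scaled to Rose Bengal sodium. Matrix was cell-free MEM with 10% FBS; DMSO vehicle wells served as control.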
Tags tell the direction and shape of the fitted curve or compound fluorescence and quenching.

| SMILES | outcome |
| --- | --- |
| CC(=O)OC(C)(C)C1CC=C(C)CC1 (configuration not stated) | inactive |
| Cc1ccc(C(C)C)cc1 | inactive |
| c1cnc2c(c1)ccc1cccnc12 | inactive |
| Cc1cc(CC(=O)O)n(C)c1C(=O)c1ccc(Cl)cc1 | inactive |
| C[Si](C)(C)N[Si](C)(C)C | inactive |
| OC[C@H]1O[C@@H](Oc2ccc(O)cc2)[C@H](O)[C@@H](O)[C@@H]1O | inactive |
| CCCCCCCCC(=O)O | inactive |
| CCn1cc(C(=O)O)c(=O)c2cc3c(cc21)OCO3 | inactive |
| Cc1cc(C)cc(O)c1 | inactive |
| Cc1ccc([N+](=O)[O-])cc1N | inactive |
| CC(C)(C)NC[C@H](O)COc1nsnc1N1CCOCC1 | inactive |

Assay: qHTS assay to test for compound auto fluorescence at 460 nm (blue) in HepG2 cell free culture (AID 720685); also: potency is read from the fitted curve at half-maximal effect
Conditions: Cell-free culture medium, blue autofluorescence 405/460 nm; series mostly up to 91.3 µM
Method in brief: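 Cell-free plates of MEM plus 10% FBS received 23 nL compound or DMSO vehicle; blue-channel (405/460 nm) intensity scored against triamterene as reference fluorophore.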

| SMILES | Potency |
| --- | --- |
| Cc1ccccc1Cl | inactive |
| CCCCCCC(=O)O | inactive |
| COc1ccccc1[N+](=O)[O-] | inactive |
| Cc1ccccc1C=O | inactive |
| Nc1cccc(C(F)(F)F)c1 | inactive |
| CCCOC(=O)NCCCN(C)C | inactive |
| COc1ccc(N)c(OC)c1 | inactive |
| Nc1nc(N)c2nc(-c3ccccc3)c(N)nc2n1 | 12.6 µM [fluorescent] (active) and 39.8 µM [fluorescent] (active) |
| Cc1ccc(Cl)cc1 | inactive |
| CC/C=C(\C(=O)N[C@@H]1C(=O)N2C(C(=O)OCOC(=O)C(C)(C)C)=C(COC(N)=O)CS[C@H]12)c1csc(N)n1 | inactive |
| CC(C)=CCC/C(C)=C/C=O | inactive |
| Cc1nnc(NS(=O)(=O)c2ccc(N)cc2)s1 | inactive |
| CC(=O)OCc1ccc2c(c1)OCO2 | inactive |
| NC(=O)NC(N)=O | inactive |
| CC(=O)c1nccs1 | inactive |
| OCc1ccc(Cl)cc1Cl | inactive |
| CC1(C)C(=O)N(Cl)C(=O)N1Cl | inactive |
| CCc1cccc(CC)c1N | inactive |
| O=C(O)Cc1c[nH]c2ccccc12 | inactive |

| SMILES | Potency |
| --- | --- |
| NC(=O)c1ncn([C@@H]2O[C@H](CO)[C@@H](O)[C@H]2O)n1 | inactive |
| CCCN(CCC)C(=O)SCC | inactive |
| CCOC(=O)CC(=O)OCC | inactive |
| CCCCCCCCCCCCCC(=O)O | inactive |
| CCCCCCCC(=O)O | inactive |
| O=C(c1ccccc1)c1ccc(O)c(O)c1O | inactive |
| O=[N+]([O-])c1ccccc1C(F)(F)F | inactive |
| COc1ccc([C@@H]2CC(=O)c3c(O)cc(O[C@@H]4O[C@H](CO[C@@H]5O[C@@H](C)[C@H](O)[C@@H](O)[C@H]5O)[C@@H](O)[C@H](O)[C@H]4O)cc3O2)cc1OC | inactive |
| CC(=O)OC(C)(C)C1CC=C(C)CC1 (configuration not stated) | inactive |
| Cc1ccc(C(C)C)cc1 | inactive |
| c1cnc2c(c1)ccc1cccnc12 | inactive |
| Cc1cc(CC(=O)O)n(C)c1C(=O)c1ccc(Cl)cc1 | inactive |
| C[Si](C)(C)N[Si](C)(C)C | inactive |
| OC[C@H]1O[C@@H](Oc2ccc(O)cc2)[C@H](O)[C@@H](O)[C@@H]1O | inactive |
| CCCCCCCCC(=O)O | inactive |
| CCn1cc(C(=O)O)c(=O)c2cc3c(cc21)OCO3 | inactive |
| Cc1cc(C)cc(O)c1 | inactive |
| Cc1ccc([N+](=O)[O-])cc1N | inactive |
| CC(C)(C)NC[C@H](O)COc1nsnc1N1CCOCC1 | inactive |

Assay: qHTS assay to test for compound auto fluorescence at 535 nm (green) in HepG2 cell free culture (AID 720686)
Conditions: Cell-free medium, green autofluorescence 485/535 nm; series mostly up to 91.3 µM

| SMILES | outcome |
| --- | --- |
| Cc1ccccc1Cl | inactive |
| CCCCCCC(=O)O | inactive |
| COc1ccccc1[N+](=O)[O-] | inactive |
| Cc1ccccc1C=O | inactive |
| Nc1cccc(C(F)(F)F)c1 | inactive |
| CCCOC(=O)NCCCN(C)C | inactive |
| COc1ccc(N)c(OC)c1 | inactive |
| Nc1nc(N)c2nc(-c3ccccc3)c(N)nc2n1 | inactive |
| Cc1ccc(Cl)cc1 | inactive |
| CC/C=C(\C(=O)N[C@@H]1C(=O)N2C(C(=O)OCOC(=O)C(C)(C)C)=C(COC(N)=O)CS[C@H]12)c1csc(N)n1 | inactive |
| CC(C)=CCC/C(C)=C/C=O | inactive |
| Cc1nnc(NS(=O)(=O)c2ccc(N)cc2)s1 | inactive |
| CC(=O)OCc1ccc2c(c1)OCO2 | inactive |
| NC(=O)NC(N)=O | inactive |
| CC(=O)c1nccs1 | inactive |
| OCc1ccc(Cl)cc1Cl | inactive |
| CC1(C)C(=O)N(Cl)C(=O)N1Cl | inactive |
| CCc1cccc(CC)c1N | inactive |
| O=C(O)Cc1c[nH]c2ccccc12 | inactive |

| SMILES | outcome |
| --- | --- |
| NC(=O)c1ncn([C@@H]2O[C@H](CO)[C@@H](O)[C@H]2O)n1 | inactive |
| CCCN(CCC)C(=O)SCC | inactive |
| CCOC(=O)CC(=O)OCC | inactive |
| CCCCCCCCCCCCCC(=O)O | inactive |
| CCCCCCCC(=O)O | inactive |
| O=C(c1ccccc1)c1ccc(O)c(O)c1O | inactive |
| O=[N+]([O-])c1ccccc1C(F)(F)F | inactive |
| COc1ccc([C@@H]2CC(=O)c3c(O)cc(O[C@@H]4O[C@H](CO[C@@H]5O[C@@H](C)[C@H](O)[C@@H](O)[C@H]5O)[C@@H](O)[C@H](O)[C@H]4O)cc3O2)cc1OC | inactive |
| CC(=O)OC(C)(C)C1CC=C(C)CC1 (configuration not stated) | inactive |
| Cc1ccc(C(C)C)cc1 | inactive |
| c1cnc2c(c1)ccc1cccnc12 | inactive |
| Cc1cc(CC(=O)O)n(C)c1C(=O)c1ccc(Cl)cc1 | inactive |
| C[Si](C)(C)N[Si](C)(C)C | inactive |
| OC[C@H]1O[C@@H](Oc2ccc(O)cc2)[C@H](O)[C@@H](O)[C@@H]1O | inactive |
| CCCCCCCCC(=O)O | inactive |
| CCn1cc(C(=O)O)c(=O)c2cc3c(cc21)OCO3 | inactive |
| Cc1cc(C)cc(O)c1 | inactive |
| Cc1ccc([N+](=O)[O-])cc1N | inactive |
| CC(C)(C)NC[C@H](O)COc1nsnc1N1CCOCC1 | inactive |

Reference: PubChem BioAssay (Tox21)
